Screens as filed in PubChem BioAssay.
TDP1 cell noCPT – qHTS for Inhibitors of human tyrosyl-DNA phosphodiesterase 1 (TDP1): qHTS in cells in absence of CPT; DT40 Tdp1-/- hTDP1 cells, no CPT, ATP luminescence, 48 h; Potency, µM (top dose mostly 46.2 µM), without a hit: at the highest dose activity change, negative = growth inhibition, usual class: inhibitors; 420,000 compounds, 15% hits; AID 686978, 2013; further: potency means the concentration at half of the fitted maximal effect; nearly all actives have a fitted effect of over 55% in size
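Compound effects on proliferation are scored in DT40 Tdp1-/-;hTDP1 cells in the absence of CPT. ATP levels (CellTiter-Glo luminescence) are recorded after a ≥48 hr, 37 °C incubation.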
12-LOX inh – ALOX12 (human) lipoxygenase inhibition. P18054. purified 12hLO, xylenol orange hydroperoxide absorbance. Potency, µM (series often up to 108 µM), inactives show at the highest dose activity change, negative = inhibition, usual class: inhibitors. 580,000 compounds, 1.1% hits. AID 1671190; further: potency means the concentration at half of the fitted maximal effect
Target sequence (P18054 whole entry, looked up): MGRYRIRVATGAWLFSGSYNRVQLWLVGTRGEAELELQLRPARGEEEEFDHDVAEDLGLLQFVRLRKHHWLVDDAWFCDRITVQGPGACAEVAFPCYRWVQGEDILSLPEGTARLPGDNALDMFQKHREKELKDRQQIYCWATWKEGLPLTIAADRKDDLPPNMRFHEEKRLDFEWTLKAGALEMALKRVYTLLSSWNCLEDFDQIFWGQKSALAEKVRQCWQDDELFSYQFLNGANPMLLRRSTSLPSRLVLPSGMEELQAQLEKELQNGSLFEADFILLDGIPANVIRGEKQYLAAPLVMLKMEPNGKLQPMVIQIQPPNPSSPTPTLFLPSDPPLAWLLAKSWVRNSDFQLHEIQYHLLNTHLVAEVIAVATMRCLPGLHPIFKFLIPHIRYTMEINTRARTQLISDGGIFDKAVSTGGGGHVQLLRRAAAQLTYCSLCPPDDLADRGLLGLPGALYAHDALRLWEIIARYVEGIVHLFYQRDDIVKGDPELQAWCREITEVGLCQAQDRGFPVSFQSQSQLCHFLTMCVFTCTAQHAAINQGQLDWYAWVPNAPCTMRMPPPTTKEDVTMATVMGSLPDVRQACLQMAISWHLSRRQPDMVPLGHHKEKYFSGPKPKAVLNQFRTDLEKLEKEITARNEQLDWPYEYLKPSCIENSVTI
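Purified human 12hLO at 150 nM in 25 mM Hepes, 0.01% Triton X-100, pH 7.0, preincubated 15 min at room temperature with compound. Reaction started with 40 uM arachidonic acid, 30 min at room temperature. Hydroperoxide measured by Fe-xylenol orange, 573/405 nm absorbance ratio.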
IL-1B inflam inh – blocks inflammasome-driven IL-1 beta release. activity change, % at 57.5 µM. 360,000 compounds, 4.7% hits. THP-1 LPS/ATP IL-1B secretion, AlphaLISA, 16 h; hits give low values; in the data active means activity change below about -50%; inconclusive means mostly about -30% to -49%
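Secreted IL-1B measured by AlphaLISA bead assay after 16 h compound exposure of THP-1 cells; compounds (final up to 57.5 uM) added 1 h before LPS (250 ng/mL) and ATP (1.25 mM) stimulation; lower signal means less secretion.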
HT1080NT lethal – kills 2HG-producing HT-1080-NT fibrosarcoma cells. HT-1080-NT fibrosarcoma viability, CellTiter-Glo ATP luminescence, 48 h. Potency, µM (series often up to 46.1 µM), inactives show top-dose activity, negative = less viability, actives largely listed as cytotoxic. 360,000 compounds, 1.6% hits. AID 686970;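 further: NT is the 2HG producing partner of a matched IDH1 knockdown line; potency means the concentration at half of the fitted maximal effect; 0% = DMSO-treated cells and -100% = media-only wells without cells; nearly all actives have a fitted effect of over 55% in size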
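Viability by CellTiter-Glo luminescence after 48 h compound exposure at 37C of HT-1080-NT cells (750/well, RPMI, 5% FBS). % activity scaled between DMSO wells and medium-only wells, then curve-fitted and categorized by curve class.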
DT40 TDP1 CPT – growth inhibition of DT40 Tdp1-/-;hTDP1 cells with camptothecin (screen for TDP1 inhibitors) | chicken DT40 Tdp1-/-;hTDP1 cells + 20 nM CPT, ATP luminescence, 48 h | Potency, µM (titrated, usually from 46.2 µM), inactives show at the top dose activity change, negative = growth inhibition, actives largely listed as inhibitors | 420,000 compounds, 12% hits | AID 686979; further: potency means the concentration at half of the fitted maximal effect; nearly all actives have a fitted effect of over 55% in size
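Cell growth measured by CellTiter-Glo luminescence after a minimum 48 h, 37 C compound exposure with 20 nM CPT in Tdp1-knockout DT40 cells stably expressing hTDP1, seeded 400/well; qHTS titration format.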
HT1080 IDH1KD tx – toxicity to HT-1080 IDH1 knockdown cells (counter line); HT-1080 IDH1 knockdown viability, ATP luminescence, 48 h; Potency, µM (doses to about 46.1 µM), without a hit: at the highest dose activity, negative = toxicity, usual class: cytotoxic; 360,000 compounds, 2% hits;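 further: potency means the concentration at half of the fitted maximal effect; 0% = DMSO wells and -100% = cell-free medium wells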
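In this qHTS, HT-1080 cells depleted of IDH1 are exposed for 48 h at 37 °C to compound titrations. Toxicity is scored from CellTiter-Glo luminescence, with DMSO as full viability and medium alone as none.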
Active calls of the source: *; ? = inconclusive; . = no result given; [ ] = remark or other dose. The full list was thinned out, with hits kept by preference. Unless noted, the call rests on the fitted dose curve; in most records, active means well fitted curve in the direction sought with a large enough effect; inconclusive means small, poorly fitted or top-dose-only effect, or another doubt; inactive means no such curve, though single readings can be large; an effect the other way counts as inactive or inconclusive. Unless noted, on the % scale 0 is the no-effect control and ±100 the full control effect.

SMILES	TDP1 cell noCPT	12-LOX inh	IL-1B inflam inh	HT1080NT lethal	DT40 TDP1 CPT	HT1080 IDH1KD tx
COc1cc(NS(=O)(=O)c2cc3c(cc2C)N(C)CCO3)cc(OC)c1OC	14.6µM*	-13.0%	.	.	20.6µM*	.
c1ccc(Cc2nnc(N3CCOCC3)c3ccccc23)cc1	0.8%	0.0%	-10.5	-9.0%	0.7%	16.5%
O=C(NCCCN1CCCC1=O)c1cc(=O)[nH]c2ccccc12	.	36.5%	.	.	.	.
COc1ccc(/C=C2\SC(=S)NC2=O)cc1OS(=O)(=O)c1ccc(NC(C)=O)cc1	?	?	14.0	20.6µM*	?	16.4µM*
CC1(C)C2CCC1(CS(=O)(=O)NCc1ccc(C(F)(F)F)cc1)C(=O)C2 (stereo not drawn)	11.6µM*	.	-23.3	-18.5%	?	-19.0%
COCc1cc(=O)n(CC(=O)NCc2ccc(F)cc2)c(N2CCOCC2)n1	.	34.0%	.	.	.	.
COc1cc2c(cc1OC)C(C)N(C(=O)c1c(C)noc1C)CC2 (stereo not drawn)	13µM*	79.3%	3.8	-24.7%	?	?
CC(C)c1nc2sc3c(NCc4ccccc4)ncnc3c2c2c1COC(C)(C)C2	?	0.0%	?	-1.7%	9.2µM*	0.7%
CN(C)c1ccc(C=Nc2cncc3ccccc23)cc1	-25.1%	.	.	.	13.5%	.
O=C(c1cccc(F)c1)N1CCC2(CCN(Cc3cc(C(F)(F)F)cc(C(F)(F)F)c3)CC2)CC1	18.4µM*	-2.9%[57.4 µM]	.	.	?	.
O=S(=O)(c1ccc(Cl)cc1)c1nnn2c1nc(N1CCCCC1)c1sccc12	16.4µM*	-6.6%	.	.	20.6µM*	.
COc1ccc(Cn2c(C(=O)O)c(CNCc3ccc(OC)cc3OC)c3ccc(C)cc32)cc1	9.2µM*	?	.	.	14.6µM*	.
COCCN(CC(=O)NC(=O)NCC(F)(F)F)Cc1ccccc1	.	-13.9%	.	.	.	.
Cc1ccc(NC(=S)NNC(=O)c2ccc(N3CCOCC3)c([N+](=O)[O-])c2)cc1C	-28.3%	?	-26.2	7.5%	-15.2%	8.7%
C[C@H](NS(=O)(=O)c1ccc(Cl)cc1)C(=O)OCC(=O)Nc1cc(S(=O)(=O)N2CCOCC2)ccc1Cl	0.8%	-2.9%	41.1	-1.7%	-0.7%	-9.3%
CCCC(=O)N1CCN(c2ccc(NC(=O)c3cccs3)cc2Cl)CC1	-15.6%	11.4%	-84.4*	-3.5%	-25.2%	1.6%
O=C(c1ccc2c(c1)OCO2)N1CCc2ccccc2C1	?	?	27.8	-3.3%	?	-21.7%
CCCN(C(=O)c1cc2c(Cl)nc3ccccc3c2s1)c1cccc(C)c1	25.9µM*	-6.3%	.	.	20.6µM*	.
CC(C)C/C(O)=C/c1nc2cc(Cl)ccc2oc1=O	?	?	1.1	?	?	?
Fc1ccc(CNC(=S)NCc2cccc(Br)c2)cc1	.	-64.2%	.	.	.	.
Cc1cccc(NC(=O)CN2CCN(C(=O)CNC(=O)c3ccc(-c4ccccc4)cc3)CC2)c1C	2.31µM*	-25.1%	37.6	?	4.61µM*	10.3µM*
CCc1cc(N2CCOC(c3ccc4cc(OC)ccc4c3)C2)nc(C)n1 (stereo not drawn)	.	29.5%	.	.	.	.
OCCNCCCCOc1ccc(F)cc1	-2.7%	5.1%	-3.4	-1.7%	-27.4%	6.1%
CN(C(=O)C1CCN(c2ncnc3c2nc2n3CCCCC2)CC1)c1ccccc1F	?	-20.5%	.	.	?	.
O=C(c1ccccc1)N1CC(Oc2ccc3c(c2)OCO3)C1	.	-1.8%[12.5 µM]	.	.	.	.
SMILES	TDP1 cell noCPT	12-LOX inh	IL-1B inflam inh	HT1080NT lethal	DT40 TDP1 CPT	HT1080 IDH1KD tx
Cc1cc(C)c(CC(=O)O)c(C)c1	.	1.58µM*	.	.	.	.
CC(Sc1nncs1)C(=O)Nc1ccc(S(=O)(=O)Nc2ncccn2)cc1 (stereo not drawn)	-3.6%	4.7%	12.3	0.7%	-6.5%	-3.7%
O=C(NC1CC1)c1cc(-c2cccnc2)nc2ccccc12	.	49.3%	.	.	.	.
O=C(O)c1ccc(NCc2ccc(F)cc2)cc1	.	13.5%	.	.	.	.
Cc1ccc(S(=O)(=O)N2C[C@H]3C(=O)C[C@@H](c4ccccc4F)N(S(=O)(=O)c4ccc(C)cc4)[C@H]3C[C@H]2c2ccccc2F)cc1	10.3µM*	-0.4%	-20.7	12.3%	8.2µM*	2.9%
CC1(COc2ccc3[nH]ccc3c2)COc2ccc(C(=O)Nc3cccnc3)cc2N1 (stereo not drawn)	.	27.2%[176 µM]	.	.	.	.
COc1ccc(Oc2nc3c(c(=O)n(C)c(=O)n3C)n2Cc2ccccc2Cl)cc1	13µM*	-21.1%	.	.	?	.
CN(C)CCCN1CC(=O)N2CCc3ccc(Br)cc3C2CC1=O (stereo not drawn)	.	9.5%	.	.	.	.
CCCCCCCCN1C(=O)[C@H](CC(=O)NCc2ccc(OC)c(OC)c2)C[C@@]2(C(=O)OCC)CCCC=C12	?	?	-77.4*	?	?	?
O=C(Nc1nc(-c2ccccc2)cs1)C1CCCN(S(=O)(=O)c2ccccc2)C1 (stereo not drawn)	6.51µM*	?	-8.0	?	6.51µM*	?
CCOc1ccc(NC(=O)c2c(NCc3cccnc3)sc3c2CCC(C)C3)cc1 (stereo not drawn)	14.6µM*	39.8µM*	.	.	14.6µM*	.
CNC(=O)c1sc(N2N=C3/C(=C/c4ccccc4)CCCC3C2c2ccccc2)nc1C (stereo not drawn)	12.6µM*	1.2%	-12.3	-2.0%	?	?
Fc1ccc(C(NCCc2ccc(Cl)cc2)c2nnc(-c3ccccc3)o2)c(Cl)c1 (stereo not drawn)	?	-12.7%	.	.	?	.
COCCOC(=O)c1c(C)oc2ccc(O)c(CN3CCC(C)CC3)c12 (tested in a mixture with another compound)	?	6.5%	-52.3*	-5.0%	?	-1.7%
O=C1CCN(S(=O)(=O)c2ccccc2)CCCN(C(=O)CCc2c[nH]c3ccccc23)CCN1	.	-5.1%	.	.	.	.
